# Test results: the supplement of paper PMC10127200
# Counter-ions that a name gives are not always drawn.
# Columns and labels:
# Assay in all cases: Euclidean distance of Cell Painting phenotypic profile (signed KS, 77 features) to DMSO centroid (dimensionless distance); 5 or 10 uM (library dependent); higher = stronger phenotypic change vs DMSO (phenoactivity)
# Details in all cases: 48 h
# [1] = system: 786-O
# Procedure, shortened: (§1)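 Harmony extracted 77 features from 20X confocal images (9 fields/well) of stained cells, scoring each as a signed Kolmogorov-Smirnov statistic against same-plate vehicle wells. The cells, five cancer lines and a healthy fibroblast line, had received library compounds for 48 h at 10 or 5 uM depending on library, with 0.1% DMSO final. Phenoactivity is the Euclidean distance from each plate-position-corrected, correlation-weighted, top-dose replicate-averaged profile to the median vehicle profile.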
# [2] = system: A549
# Procedure, shortened: as §1
# [3] = system: DU145
# Procedure, shortened: as §1
# [4] = system: FB
# Procedure, shortened: as §1
# [5] = system: HEPG2
# Procedure, shortened: as §1
# [6] = system: OVCAR4
# Procedure, shortened: as §1
SMILES,Euclidean distance [1],Euclidean distance [2],Euclidean distance [3],Euclidean distance [4],Euclidean distance [5],Euclidean distance [6]
COC(=O)C1=CO[C@@H](O[C@@H]2O[C@H](CO)[C@@H](O)[C@H](O)[C@H]2O)[C@@H]2[C@@H](C)[C@@H](O)C[C@H]12 [Loganin],0.879,0.804,1.02,0.781,0.691,0.971
CCOc1ccc2nc(S(N)(=O)=O)sc2c1 [Ethoxzolamide],0.892,0.718,1.34,1.35,1.09,0.937
CCOC(=O)Nc1cc(-c2ccc(C)c(NS(C)(=O)=O)c2)nn2c(C)nnc12 [Bromosporine],3.34,2.36,2.42,4.35,1.13,2.35
CCn1cc(C(=O)O)c(=O)c2cc(F)c(N3CCN(C)CC3)cc21 [Pefloxacin Mesylate],1.56,0.826,0.983,1.04,1.02,1.3
N[C@@]1(C(=O)O)CS(=O)(=O)[C@H]2[C@H](C(=O)O)[C@H]21,0.494,1.32,0.671,0.749,0.743,0.75
COC(=O)Nc1nc2cc(C(=O)c3ccccc3)ccc2[nH]1 [Mebendazole],3.02,3.03,3.69,2.58,3,2.7
CN1CCN(C2CCN(C(=O)Nc3cc(Oc4ccc(NC(=O)C5(C(=O)Nc6ccc(F)cc6)CC5)c(F)c4)ccn3)CC2)CC1 [Golvatinib (E7050)],1.08,1.47,1.32,3.36,3.28,1.45
CN(C)CCC(c1ccc(Br)cc1)c1ccccn1 (stereo unspecified) [Brompheniramine hydrogen maleate],1.21,0.63,1.13,1.18,0.5,1.36
CC(=O)O[C@H]1C[C@@H]2CC[C@@H]3[C@H](CC[C@@]4(C)[C@H]3C[C@H]([N+]3(C)CCCCC3)[C@@H]4OC(C)=O)[C@@]2(C)C[C@@H]1N1CCCCC1 [Vecuronium Bromide],1.85,1.53,1.34,1.07,0.966,1.28
COc1nc2ccc(Br)cc2cc1[C@@H](c1ccccc1)[C@@](O)(CCN(C)C)c1cccc2ccccc12 [Bedaquiline],1.63,1.17,1.33,0.823,0.496,0.927
OC[C@H]1O[C@@H](OCCc2ccc(O)cc2)[C@H](O)[C@@H](O)[C@@H]1O [Salidroside],1.05,0.737,0.796,0.815,0.763,1.5
O=C(O)CSCC(=O)NC1CCSC1=O (stereo unspecified) [Erdosteine],0.988,1.09,1.06,1.07,1.27,1.1
CN(CCOc1ccc(CC2SC(=O)NC2=O)cc1)c1ccccn1 (stereo unspecified) [Rosiglitazone],1.31,0.979,0.878,1.79,0.962,1.14
O=C1C[C@@H](c2ccc(O)cc2)Oc2cc(O)cc(O)c21 [Naringenin],0.882,1.06,0.744,1.06,0.936,1.11
CCC(=O)NS(=O)(=O)c1ccc(-c2c(-c3ccccc3)noc2C)cc1 [Parecoxib],0.575,0.57,0.471,1.11,0.593,0.719
CCC(=O)OCC(=O)[C@@]1(OC(=O)CC)[C@@H](C)C[C@H]2[C@@H]3CCC4=CC(=O)C=C[C@]4(C)[C@@]3(F)[C@@H](O)C[C@@]21C [Betamethasone Dipropionate],1.67,2.06,2.69,2.18,0.697,1.59
Clc1ccc2c(c1)CCc1cccnc1C2=C1CCNCC1 [Desloratadine],1.38,0.811,1.51,1.83,2.17,1.88
CNC(=O)c1cc(Oc2ccc3nc(N[C@@H]4CCCC[C@H]4O)sc3c2)ccn1,0.859,1.04,1.3,1.9,0.898,1.22
CC(COc1ccccc1)NC(C)C(O)c1ccc(O)cc1 (stereo unspecified) [Isoxsuprine hydrochloride],1.44,0.704,0.854,1.28,0.54,1.1
Cc1nccn1CCC(C(N)=O)(c1ccccc1)c1ccccc1 [Imidafenacin],0.703,1.19,1.34,1.02,0.727,1.42
C[N+]1(C)[C@@H]2CC[C@H]1C[C@@H](OC(=O)C(O)c1ccccc1)C2 (stereo partly specified) [Homatropine Methylbromide],0.885,1.85,1.26,1.47,0.52,0.995
CCN(CC)CCCC(C)Nc1c2ccc(Cl)cc2nc2ccc(OC)cc12 (stereo unspecified) [Quinacrine 2HCl],3.59,4.6,2.81,5.56,4.32,3.92
O=C(NCCCNc1nc(Nc2cccc(NC(=O)N3CCCC3)c2)ncc1I)c1cccs1,2.35,4.29,3.26,3.8,2.12,4.44

SMILES,Euclidean distance [1],Euclidean distance [2],Euclidean distance [3],Euclidean distance [4],Euclidean distance [5],Euclidean distance [6]
OCc1ccccc1 [Benzyl alcohol],1.29,0.876,0.897,1.21,1.52,1.19
CNC[C@H](O)c1cccc(O)c1 [Phenylephrine HCl],1.46,0.809,0.788,1.34,0.549,0.844
CC(=O)O[C@]1(C(C)=O)CC[C@H]2[C@@H]3C[C@H](C)C4=CC(=O)CC[C@]4(C)[C@H]3CC[C@@]21C [Medroxyprogesterone acetate],1.02,1.4,1.65,1.31,1,1.06
CN(C)c1ccc(C(=C2C=CC(=[N+](C)C)C=C2)c2ccc(N(C)C)cc2)cc1 [Crystal Violet],3.55,2.83,3,2.46,3.45,2.56
O=C1NC(=O)C(c2ccccc2[N+](=O)[O-])=C1Nc1ccc(O)c(Cl)c1,1.2,0.916,0.978,0.936,0.886,1.1
CC(=O)[C@H]1CC[C@H]2[C@@H]3CC=C4C[C@@H](O)CC[C@]4(C)[C@H]3CC[C@]12C [Pregnenolone],1.29,1.07,0.872,1.07,0.703,1.03
CC(=O)Nc1ccc(NC(=S)NC(=O)c2ccc(C(C)(C)C)cc2)cc1 [Tenovin-1],2.16,1.83,0.772,0.753,1.08,1.03
COc1cc(O)c2c(c1)C(=O)c1cc(C)cc(O)c1C2=O [Rheochrysidin],1.23,0.528,1.42,0.862,4.92,1.29
CCCOC(C(=O)OC1CCN(C)CC1)(c1ccccc1)c1ccccc1 [Propiverine hydrochloride],1.73,1.08,1.34,1.33,1.39,1.35
NC(=O)c1ccc(I)c([N+](=O)[O-])c1 [Iniparib (BSI-201)],1.06,0.758,1.44,1.31,0.803,1.14
O=C(O)CCCC[C@@H]1SC[C@@H]2NC(=O)N[C@@H]21 [Biotin (Vitamin B7)],0.776,0.871,0.982,0.902,0.533,1.23
C[n+]1ccccc1C=NO [Pralidoxime Iodide],1.45,0.771,0.975,0.641,0.434,0.907
CN1CCN(c2nc(C3=C(c4c[nH]c5ccccc45)C(=O)NC3=O)c3ccccc3n2)CC1 [Sotrastaurin],2.18,1.58,1.36,2.47,1.37,1.2
O=C1C[C@@H](c2ccc(O[C@@H]3O[C@H](CO)[C@@H](O)[C@H](O)[C@H]3O)cc2)Oc2cc(O)ccc21 [Liquiritin],1.07,0.817,0.781,1.59,0.642,1.16
CNS(=O)(=O)CCc1ccc2[nH]cc(C3CCN(C)CC3)c2c1 [Naratriptan],1.48,0.741,1.01,0.996,0.943,1.33
Cc1ccc(C(=O)N(CCCN)[C@@H](c2nc3cc(Cl)ccc3c(=O)n2Cc2ccccc2)C(C)C)cc1,3.64,3.18,4.25,2.49,3.84,3.78
Clc1ccc(CSC(Cn2ccnc2)c2ccc(Cl)cc2Cl)cc1 (stereo unspecified) [Sulconazole Nitrate],1.3,1.23,1.07,0.983,1.1,1.31
COc1cc(C(=O)NCc2ccc(OCCN(C)C)cc2)cc(OC)c1OC [Tribenzagan Hydrochloride],1.18,1.99,1.05,1.12,1.07,1.09
CNC(=O)c1ccc(C)c(-n2c(C)cc(OCc3ccc(F)cc3F)c(Br)c2=O)c1,1.33,1.29,0.844,1.55,1.94,1.07
CCN1/C(=C/C(C)=O)Sc2ccc(OC)cc21,0.422,0.711,1.03,0.64,1.98,0.872
O=C(NC1CCNCC1)c1n[nH]cc1NC(=O)c1c(Cl)cccc1Cl,3.37,3.2,2.81,4.13,2.47,3.69
CC(C)NCC(O)c1ccc(O)c(O)c1 (stereo unspecified) [Isoproterenol sulfate dihydrate],1.03,0.632,2.58,1.23,0.763,0.894
CC(C)C[C@H](NC(=O)[C@@H](NC(=O)c1cccc(-c2ccccc2)n1)[C@@H](C)O)B(O)O,4.27,4.06,4.4,3.55,4.77,5.53
